Screening data (PubChem BioAssay)
A selection: hits, their analogues and other compounds. The true share with any hit is near 8.7%.
Sfp inh = inhibitors of Bacillus subtilis Sfp phosphopantetheinyl transferase. Q9F4F7. Biochemical Sfp PPTase activity, qHTS. Potency, µM, without a hit: largest response in the series, negative = inhibition, hits mostly inhibitors. hit rate 3.5% among 310,000;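 further: the enzyme is Sfp with the accession as filed and its product quenches rhodamine fluorescence; 0% = enzyme reaction without inhibitor and -100% = no enzyme wells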
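Buffer: 50 mM Hepes-Na pH 7.6, 10 mM MgCl2, 0.01% Nonidet P-40, 0.01% BSA. Enzyme 15 nM, pre-exposed to compound 15 min; substrates then added and fluorescence change tracked over 30 min.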
12-LOX inh = blocks human arachidonate 12S-lipoxygenase; P18054; purified 12hLO, xylenol orange hydroperoxide absorbance; Potency, µM (highest dose often 108 µM), for the others: top-dose activity change, negative = inhibition, usual class: inhibitors; hit rate 1.1% among 580,000; AID 1671190; further: on the % scale 0 is the no-effect control and ±100 the full control effect
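Purified human 12hLO (150 nM final) in 25 mM Hepes, 0.01% Triton X-100, pH 7.0 was preincubated 15 min at room temperature with compound. Then 40 uM arachidonic acid was added, 30 min. Hydroperoxide was read by Fe-XO absorbance ratio 573/405 nm.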
G9a block = G9a (human) methyltransferase inhibition; Q96KQ7; G9a H3K9 monomethylation, AlphaScreen, 2 h; Potency, µM (series often up to 102 µM), inactives show at the highest dose activity, negative = inhibition, usual class: inhibitors; hit rate 8.8% among 350,000; further: on the % scale 0 is the no-effect control and ±100 the full control effect; nearly all actives have a fitted effect of over 75% in size
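Compounds were preincubated with 20 nM G9a for 15 min, after which biotinylated H3K9 peptide (500 nM) and SAM (20 uM) started a 2 h room-temperature reaction. Monomethylated product was quantified by antibody-based AlphaScreen chemiluminescence.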
BAZ2B inh = inhibitors of human BAZ2B bromodomain; AlphaScreen BAZ2B-H3K14Ac peptide displacement; Potency, µM (titrated, usually from 114 µM), without a hit: at the highest dose activity change, negative = inhibition, most hits filed as inhibitors; hit rate 4.4% among 360,000; AID 504333; further: on the % scale 0 is the no-effect control and ±100 the full control effect; nearly all actives have a fitted effect of over 60% in size
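Complex of BAZ2B and biotin-H3K14Ac (50 nM apiece) forms over 30 min at RT, then faces library compounds up to 110 uM for another 30 min; AlphaScreen beads added, 20 min dark incubation, luminescence read.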
JMJD2A Tudor = JMJD2A Tudor domain (human) inhibition; Potency, µM (titrated, usually from 114 µM), without a hit: top-dose activity change, negative = inhibition, usual class: inhibitors; hit rate 4.4% among 390,000; O75164; AlphaScreen JMJD2A-Tudor / H3K4me3 peptide binding; further: on the % scale 0 is the no-effect control and ±100 the full control effect; nearly all actives have a fitted effect of over 50% in size
HP1b binding inh = blocks HP1-beta chromodomain binding to methylated histone tails. P83916. AlphaScreen HP1-beta / biotin-H3K9me3 peptide binding. Potency, µM (top dose mostly 114 µM), for the others: top-dose activity change, negative = inhibition, actives largely listed as inhibitors. hit rate 0.56% among 390,000. AID 540317; further: nearly all actives have a fitted effect of over 70% in size
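AlphaScreen: HP1-beta (50 nM) preformed 30 min with biotin-H3(1-18)K9me3 peptide (50 nM) in PBS pH 7.4, 0.01% Tween-20. Compound added for 30 min at RT, then streptavidin donor/nickel chelate acceptor beads (10 ug/mL) for 30 min.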
Starred values were filed as active, the others as inactive; u = inconclusive; x = not tested or not shown; ! = not active in a repeat; [ ] = dose if it differs, or a comment. The call rests on the fitted dose curve; in most records, active means well fitted curve in the direction sought with a large enough effect; inconclusive means small, poorly fitted or top-dose-only effect, or another doubt; inactive means no such curve, though single readings can be large; an effect the other way counts as inactive or inconclusive. Potency means the concentration at half of the fitted maximal effect.

SMILES	Sfp inh	12-LOX inh	G9a block	BAZ2B inh	JMJD2A Tudor	HP1b binding inh
COc1ccc(C(=O)NCc2ccc3c(c2)cc(C)n3C)cc1OC	2%	3%	u	u	-32%	-4%
CCOC(=S)N/C(=N\S(=O)(=O)c1ccccc1)c1ccccc1	18µM*	u	10µM*	11%	-7%	u
CCCC(=O)Nc1ccc(NC(=O)c2ccccn2)cn1	-19%	0%	u	-24%	3.2µM*	9%
Cc1cc(N2CCCC2)ccc1NC(=O)COc1ccccc1	x	u	7.1µM*	-36%	u	-7%
CC(=O)c1c(C)[nH]c(C(=O)C(C)Sc2ccc3c(c2)OCCCO3)c1C (stereo not drawn)	x	3%	x	x	x	x
CCOC(=O)c1c(/N=C/c2ccc(O)cc2O)sc2c1CCC2	-11%	x	-10%[59 µM]	u	x	x
CCn1c(C)c(/C=N/Nc2nc3ccccc3s2)c2ccccc21	1%	-22%	40µM*	16µM*	32µM*	u
COc1ccc(C)cc1N=Nc1ccc(O)c2ncccc12	5%	u	10µM*	18µM*	8.9µM*	7.9µM*
COc1ccc(/C=C/c2n[nH]c(=O)c(C#N)c2C)cc1	13%	-15%	45µM*	1%	-10%	0%
CCS(=O)(=O)N1CCc2cc(C(=O)CSc3ccc(F)cc3F)ccc21	x	4%	x	x	x	x
CC1CCN(CC(=O)Nc2ccc(S(=O)(=O)NC3CC3)cc2)CC1	12%	u	14µM*	50µM*	20µM*	u
Cc1ccc(C)c2[nH]c(=O)c(CN(CCN3CCOCC3)Cc3nnnn3CC3CCCO3)cc12 (stereo not drawn)	u	-4%	u	x	-6%	33%
CCOC(=O)c1cc(-c2ccccc2)n(CCC(=O)N2CCN(c3ccc(OC)cc3)CC2)c1C	-1%	10%	u	25µM*	u	u
COc1ccc2o/c(=N\O)c(C(=O)Nc3ccccc3OC)cc2c1	50µM*	u	1.6µM*	-24%	-25%	5%
O=C(O)c1cccc(C2CCCN(C(=O)c3ccccc3-c3ncn[nH]3)C2)c1 (stereo not drawn)	x	6%	x	x	x	x
COc1ccc(C2=NS(=O)(=O)N(C)C(C(=O)Nc3ccc4c(c3)OCO4)=C2)cc1	19%	-3%	u	u	u	-23%
CN1CCCN(C(=O)C2CCCO2)c2ccccc21 (stereo not drawn)	x	17%	x	x	x	x
COc1ccc(Br)c2oc(SC)cc(=O)c12	13%	u	40µM*	u	-10%	32%
COc1ccc(N=Nc2cc(-c3ccccc3)ccc2O)cc1	1%	6%	u	10µM*	13µM*	u
CCN(CC)CCN1c2ccccc2Sc2ccccc21	-16%	-92%	u	71µM*	2.8µM*	45µM*
COc1ccccc1C1NC(=S)NC2=C1CCc1ccccc12 (stereo not drawn)	x	28µM*	x	x	x	x
Cc1cc(NC(=O)CSc2ncc(-c3ccc(Cl)cc3)o2)ccc1F	x	-17%	x	x	x	x
C[C@H](Nc1ccc(C(F)(F)F)cc1[N+](=O)[O-])C(=O)OCC(=O)NC12CC3CC(CC(C3)C1)C2	x	3%	x	x	x	x
Cc1cc(Nc2cccc(Cl)c2C)n2ncnc2n1	3%	u	8%	-3%	-9%	34%
O=C1CCCC(O)=C1Sc1cc(Cl)c(Cl)cc1Cl	x	40µM*	x	x	2%	57%
SMILES	Sfp inh	12-LOX inh	G9a block	BAZ2B inh	JMJD2A Tudor	HP1b binding inh
COc1ccc(OCc2cc(C(=O)NCCN3CCCc4ccccc43)no2)c(Cl)c1	4%	16µM*	u	u	u	u
Cc1ccc(Cn2ccn3nc4c(c3c2=O)CCCC4)cc1	x	11%	x	x	x	x
COc1ccc(Nc2nc(NCc3ccco3)nc(N/N=C/c3ccccc3)n2)cc1	-3%	-7%	u	79µM*	u	4%
Cc1sc2ncnc(N/N=C/c3ccccc3O)c2c1C	-4%	u	65%[59 µM]	35µM*	u	-6%
CCCn1c(C)cnc1C1CCN(S(=O)(=O)c2cn(C)cn2)C1 (stereo not drawn)	x	25%	x	x	x	x
CCN(CC)c1ccc(NC(=S)Nc2ccc(F)cc2)cc1	45µM*	u	13µM*	22µM*	35µM*	25µM*
CNc1oc(-c2ccccc2C)nc1S(=O)(=O)c1ccc(F)cc1	x	10%	x	x	x	x
Cc1ccccc1C(=O)NC(=S)NCc1cccnc1	-3%	0%	u	-18%	-8%	10%
NC(=O)c1cc2nc(-c3ccco3)cc(C(F)(F)F)n2n1	-6%	5%	u	-1%	-1%	28%
COc1ccc2[nH]c3c(Cl)ncnc3c2c1	-1%	-17%	-11%	8%	-7%	24%
CCn1ncc(N2CCC(NC(=O)c3ccccc3)CC2)cc1=O	x	53%	x	x	x	x
COc1ccc(Nc2nc(NCC3CCCO3)c3ccccc3n2)c(OC)c1 (stereo not drawn)	15%	u	45µM*	u	u	-5%
Cc1ccc(NC(=O)c2ncn[nH]2)cc1	3%	1%	2%	50µM*	10%	31%
CCCC(=O)Nc1cccc(-c2nc3cc(C)cc(C)c3o2)c1C	x	3%	x	x	x	x
CCN(CC)c1ccc(CNc2nnnn2C)cc1	4%	-2%	32µM*	u	-10%	15%
COc1ccc(-c2cccc(-c3nc4ccc(Cl)cn4c3NC3CCCCC3)c2)cc1	x	7.1µM*	x	x	-34%	18%
COc1ccc(-c2ocnc2C(=O)Nc2cc(Cl)c(OC)cc2OC)cc1	x	3%	x	x	x	x
Cc1ccc(NC(=O)N2C[C@@H](F)C[C@H]2C(=O)N2CCc3ccccc3C2)cc1F	x	17%	x	x	x	x
O=C1C2C(C(=O)N1/N=C/c1ccc(N3CCCCC3)o1)C1C=CC2C12CC2 (stereo not drawn)	1µM*	u	u	-30%	-23%	-3%
CN1C(=O)c2oc3ccccc3c(=O)c2C1c1ccncc1 (stereo not drawn)	u	x	8.9µM*	-23%	56µM*	10%
COc1cc(CN2CCN(c3cccc(C)c3C)CC2)cc(OC)c1O	-15%	u	u	50µM*	1µM*	-33%
Fc1ccc(Nc2ncnc3ccccc23)cc1	-1%	u	56µM*	-33%	-6%	34%
CCC(=O)NC(=S)NNC(=O)c1ccc([N+](=O)[O-])cc1	79µM*	-6%	u	15%[57.1 µM]	79µM*	5%
